A short description of experiment [1]: ATG_GLI_CIS: Attagene CIS-FACTORIAL HepG2 Assay for human Zinc Finger Protein GLI1 (AID 2282945). Conditions: HepG2, Attagene cis-factorial reporter mRNA, GLI element; actives raise or lower the signal. The method, boiled down: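 Bidirectional curve fits relative to DMSO, using reporter mRNA levels from RT-PCR plus capillary electrophoresis. Cells were HepG2 transiently carrying cis-regulated reporter constructs, harvested 24 h after dosing.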

The target in experiment [2] is Bile acid receptor (Homo sapiens) (UniProt Q96RI1). The experiment is described as follows: ATG_IR1_CIS: Attagene CIS-FACTORIAL HepG2 Assay for human Nuclear Receptor Subfamily 1 Group H Member 4 (NR1H4), IR1 submotif (AID 2282946). To be noted: IR1 reporter transcription, actives raise or lower the signal. Summed up: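 HepG2 cells transiently transfected with multiplexed cis-element reporter units read endogenous transcription factor activity. After 24 h compound exposure, reporter mRNA was quantified by RT-PCR, fluorescent labelling, HpaI digestion and capillary electrophoresis; bidirectional fitting versus DMSO baseline.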
Bile acid receptor (Homo sapiens), sequence (Q96RI1 whole entry, looked up): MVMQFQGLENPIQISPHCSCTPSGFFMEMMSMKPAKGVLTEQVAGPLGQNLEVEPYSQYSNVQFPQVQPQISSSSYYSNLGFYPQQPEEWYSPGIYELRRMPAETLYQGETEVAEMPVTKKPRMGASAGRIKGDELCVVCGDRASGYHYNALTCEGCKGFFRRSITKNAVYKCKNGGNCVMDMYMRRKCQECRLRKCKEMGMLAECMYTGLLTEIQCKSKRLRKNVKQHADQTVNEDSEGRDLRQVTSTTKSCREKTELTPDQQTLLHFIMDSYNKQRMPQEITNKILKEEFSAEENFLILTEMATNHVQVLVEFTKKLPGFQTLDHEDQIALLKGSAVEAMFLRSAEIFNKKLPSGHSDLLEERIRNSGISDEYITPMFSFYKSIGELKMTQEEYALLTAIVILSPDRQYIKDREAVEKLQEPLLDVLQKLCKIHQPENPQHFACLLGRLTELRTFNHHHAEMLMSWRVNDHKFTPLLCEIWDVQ

The nature of experiment [3]: ATG_GRE_CIS: Attagene CIS-FACTORIAL HepG2 Assay for human Glucocorticoid Response Elements (GRE) (AID 2282947). Conditions: HepG2 GRE cis-reporter, Attagene multiplex mRNA; actives raise or lower the signal. Summed up: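 Reporter transcripts read by RT-PCR with capillary electrophoresis fluorescence after a 24 h chemical exposure of HepG2 cells transiently transfected with multiple cis-element reporter units. Gain or loss fitted against DMSO.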

Experiment [4] is described as follows: ATG_ISRE_CIS: Attagene CIS-FACTORIAL HepG2 Assay for human Interferon Regulatory Factor 1 (IRF1) binding to an Interferon-Stimulated Response Element (ISRE) (AID 2282948). Conditions: HepG2 ISRE cis-reporter (Attagene), mRNA transcription readout; actives raise or lower the signal. Summed up:
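Endogenous transcription factor activity read as reporter transcript abundance via RT-PCR and capillary electrophoresis. HepG2 cells transiently transfected, 24 h chemical exposure. Gain or loss fitted against DMSO baseline.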

Experiment [5] is described as follows: ATG_M_32_CIS: Attagene CIS-FACTORIAL HepG2 Assay for M32 Transcription Factor (Internal Marker) (AID 2282949).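 Also: background control marker of the multiplexed CIS panel rather than a real target.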 Conditions: HepG2 Attagene cis-factorial M32 reporter, mRNA; actives raise or lower the signal. Summed up:
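HepG2 transfectants (cis-regulated reporter transcription units) dosed 24 h. Reporter mRNA by RT-PCR plus CE, analysed as gain or loss relative to DMSO.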

A short description of experiment [6]: ATG_M_06_CIS: Attagene CIS-FACTORIAL HepG2 Assay for M06 Transcription Factor (Internal Marker) (AID 2282950). To be noted: HepG2 Attagene CIS-FACTORIAL M06 internal marker reporter; actives raise or lower the signal. Summed up:
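Read-out is fluorescence of labelled reporter cDNA fragments resolved by capillary electrophoresis after RT-PCR. Cells: HepG2 carrying transfected cis-promoter reporter units, treated 24 h. Gain or loss of signal fitted relative to DMSO.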

The target of experiment [7] is Hypoxia-inducible factor 1-alpha (Homo sapiens) (UniProt Q16665). The experiment is described as follows: ATG_HIF1a_CIS: Attagene CIS-FACTORIAL HepG2 Assay for human Hypoxia Inducible Factor 1 (HIF1A) (AID 2282951). Conditions: HepG2 Attagene cis-factorial HIF1a reporter transcription; actives raise or lower the signal. The method, boiled down:
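HepG2 cells transiently transfected with multiple cis-regulated reporter transcription units measure endogenous transcription factor activity. After 24 h exposure, reporter mRNA is quantified by RT-PCR with 6-FAM labelling, HpaI digestion and capillary electrophoresis. Bidirectional fitting against DMSO.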

Experiment [8] addresses Hepatocyte nuclear factor 6 (Homo sapiens) (UniProt Q9UBC0). The experiment is described as follows: ATG_HNF6_CIS: Attagene CIS-FACTORIAL HepG2 Assay for human Hepatocyte Nuclear Factor 6 (HNF6) (AID 2282952). Conditions: HepG2 Attagene cis-factorial HNF6 reporter transcription; actives raise or lower the signal. Summed up:
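Endogenous transcription factor activity in human HepG2 liver cells was captured through cis-regulated reporter constructs. After 24 h treatment, reporter mRNA was measured by RT-PCR with capillary electrophoresis, and activity was fitted in both directions relative to DMSO.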

Experiment [9] deals with Heat shock factor protein 1 (Homo sapiens) (UniProt Q00613). In words: ATG_HSE_CIS: Attagene CIS-FACTORIAL HepG2 Assay for human Heat Shock Transcription Factor 1 (HSE) (AID 2282953). To be noted: HepG2 HSE cis-reporter, Attagene RNA transcription; actives raise or lower the signal. Summed up:
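HepG2, transient MRTU transfection, cis-promoter reporters (endogenous TF activity). 24 h compound. RNA → oligo(dT) RT → PCR → 6-FAM primer extension → HpaI cut → CE. Bidirectional fit vs DMSO.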

The nature of experiment [10]: ATG_MRE_CIS: Attagene CIS-FACTORIAL HepG2 Assay for human Metal Responsive Element (MRE) (AID 2282954). To be noted: HepG2 MRE cis-reporter transcription, Attagene multiplex; actives raise or lower the signal. The method, boiled down:
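Endogenous MRE-dependent transcription read as reporter mRNA in transiently transfected human HepG2 cells at 24 h. RNA reverse-transcribed, PCR-amplified, labelled and resolved by capillary electrophoresis; gain or loss relative to DMSO.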

In experiment [11] the target is Paired box protein Pax-6 (Homo sapiens) (UniProt P26367). The experiment is described as follows: ATG_Pax6_CIS: Attagene CIS-FACTORIAL HepG2 Assay for human Paired Box 6 (PAX6) (AID 2282956). To be noted: HepG2 CIS-FACTORIAL PAX6 reporter transcription, RNA readout; actives raise or lower the signal. Summed up:
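Read-out is reporter transcript level, measured by RT-PCR with fluorescent primer extension and capillary electrophoresis after 24 h dosing of transfected HepG2 cells. Activity in either direction fitted relative to DMSO control.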

Experiment [12] is described as follows: ATG_PXRE_CIS: Attagene CIS-FACTORIAL HepG2 Assay for human Pregnane X Receptor Element (PXRE) (AID 2282957). To be noted: HepG2 Attagene CIS-FACTORIAL PXRE reporter, mRNA; actives raise or lower the signal. Summed up:
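Endogenous transcription factor activity in HepG2 was gauged through induction of reporter mRNA driven by a cis-regulating promoter element, sampled 24 h post-treatment. Activity was fitted in both directions against DMSO negative control.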

Experiment [13] in a line: ATG_PPRE_CIS: Attagene CIS-FACTORIAL HepG2 Assay for human Peroxisome Proliferator-activated Response Element (PPRE) (AID 2282958). To be noted: HepG2 PPRE cis-element reporter, Attagene transcription factor profiling; actives raise or lower the signal. Summed up:
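HepG2 cells are transiently transfected with multiplexed cis-promoter reporter units to report endogenous PPAR activity. After 24 h dosing, reporter mRNA is read by RT-PCR and capillary electrophoresis. Fitting is bidirectional against DMSO.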

Experiment [14] is described as follows: ATG_RORE_CIS: Attagene CIS-FACTORIAL HepG2 Assay for human RAR-related Orphan Receptor Element (RORE) (AID 2282959). Conditions: HepG2 Attagene cis-factorial RORE reporter, mRNA; actives raise or lower the signal. Summed up:
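HepG2 cells carrying transiently transfected cis-regulated reporter units; RORE-driven reporter mRNA quantified 24 h post-dosing by RT-PCR, 6-FAM primer extension, HpaI digestion and capillary electrophoresis. Bidirectional fit versus DMSO.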

A short description of experiment [15]: ATG_Sox_CIS: Attagene CIS-FACTORIAL HepG2 Assay for human SRY-box transcription factor (SOX) (AID 2282960). To be noted: HepG2 Attagene cis-factorial SOX reporter, mRNA; actives raise or lower the signal. The method, boiled down:
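HepG2 cells transiently transfected with multiple cis-regulated reporter units, then dosed for 24 h. Reporter mRNA quantified by RT-PCR, fluorescent labelling, HpaI digestion and capillary electrophoresis; bidirectional fit versus DMSO.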

Experiment [16] deals with Transcription factor Sp1 (Homo sapiens) (UniProt P08047). In words: ATG_Sp1_CIS: Attagene CIS-FACTORIAL HepG2 Assay for human Specificity Protein 1 (Sp1) (AID 2282961). Conditions: HepG2 Sp1 cis-reporter transcription, actives raise or lower the signal. The method, boiled down:
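HepG2 cells transiently transfected with multiplexed cis-regulated reporter constructs, chemical exposure 24 h. Reporter mRNA quantified by RT-PCR with capillary electrophoresis; bidirectional fit relative to DMSO.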

A short description of experiment [17]: ATG_SREBP_CIS: Attagene CIS-FACTORIAL HepG2 Assay for human Sterol Regulatory Element Binding (SREBP) (AID 2282962). Conditions: HepG2 Attagene cis-factorial SREBP reporter, mRNA; actives raise or lower the signal. The method, boiled down: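 Endogenous SREBP activity read as cis-element-driven reporter transcript in transiently transfected HepG2, 24 h post-dosing; quantified via RT-PCR plus capillary electrophoresis of fluorescent fragments. Gain or loss of signal fitted relative to DMSO baseline.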

The target in experiment [18] is Signal transducer and activator of transcription 3 (Homo sapiens) (UniProt P40763). In words: ATG_STAT3_CIS: Attagene CIS-FACTORIAL HepG2 Assay for human Signal Transducer and Activator of Transcription 3 (STAT3) (AID 2282963). Conditions: HepG2, Attagene cis-factorial STAT3 reporter transcription; actives raise or lower the signal. The method, boiled down:
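Readout is reporter transcript quantified by RT-PCR and capillary electrophoresis, with 6-FAM primer extension and HpaI digestion. Total RNA is taken 24 h after dosing transiently transfected HepG2 carrying cis-regulated reporter units. Bidirectional fit against DMSO.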

Experiment [19] in a line: ATG_PBREM_CIS: Attagene CIS-FACTORIAL HepG2 Assay for human Phenobarbital-responsive Enhancer Module (PBREM) (AID 2282955). To be noted: HepG2 PBREM cis-reporter, Attagene multiplexed transcription; actives raise or lower the signal. The method, boiled down: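 HepG2 cells transiently transfected with multiple cis-regulated reporter units measure endogenous transcription factor activity; 24 h compound exposure. Reporter mRNA quantified by RT-PCR, fluorescent labelling, HpaI digestion and capillary electrophoresis; bidirectional fit versus DMSO.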

Experiment [20] in a line: ATG_TA_CIS: Attagene CIS-FACTORIAL HepG2 Assay for human TA Basal Promoter (AID 2282964). To be noted: HepG2 Attagene CIS-factorial TA basal promoter reporter; actives raise or lower the signal. The method, boiled down: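 Read-out: fluorescent reporter-transcript fragments resolved by capillary electrophoresis after RT-PCR and HpaI digestion. Source: HepG2 cells carrying transiently transfected multi-reporter cis constructs, treated 24 h. Endpoint fitted bidirectionally relative to DMSO.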

The source of these data is PubChem BioAssay (EPA / NIEHS).

Structures are written as SMILES. Activity calls are given as the source filed them. The calls were made as follows: active = hit-call score of the fitted dose curve at least 0.9, where 1 is the maximum; inactive = score below 0.9.

Heat shock factor protein 1 (Homo sapiens), sequence (Q00613 whole entry, looked up): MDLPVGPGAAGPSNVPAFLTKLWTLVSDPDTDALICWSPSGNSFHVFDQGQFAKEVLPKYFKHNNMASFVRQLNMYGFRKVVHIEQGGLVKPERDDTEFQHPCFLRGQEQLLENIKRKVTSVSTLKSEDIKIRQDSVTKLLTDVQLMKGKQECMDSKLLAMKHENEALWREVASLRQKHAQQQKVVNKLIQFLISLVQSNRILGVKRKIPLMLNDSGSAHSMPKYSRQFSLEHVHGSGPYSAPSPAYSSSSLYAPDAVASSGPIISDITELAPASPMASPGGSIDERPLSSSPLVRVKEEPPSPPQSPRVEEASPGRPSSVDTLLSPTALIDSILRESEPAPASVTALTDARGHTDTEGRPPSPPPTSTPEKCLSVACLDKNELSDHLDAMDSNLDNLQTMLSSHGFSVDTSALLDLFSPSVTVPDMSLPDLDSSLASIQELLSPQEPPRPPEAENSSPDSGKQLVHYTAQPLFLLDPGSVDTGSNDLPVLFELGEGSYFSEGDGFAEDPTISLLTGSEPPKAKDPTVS
Transcription factor Sp1 (Homo sapiens), sequence (P08047 whole entry, looked up): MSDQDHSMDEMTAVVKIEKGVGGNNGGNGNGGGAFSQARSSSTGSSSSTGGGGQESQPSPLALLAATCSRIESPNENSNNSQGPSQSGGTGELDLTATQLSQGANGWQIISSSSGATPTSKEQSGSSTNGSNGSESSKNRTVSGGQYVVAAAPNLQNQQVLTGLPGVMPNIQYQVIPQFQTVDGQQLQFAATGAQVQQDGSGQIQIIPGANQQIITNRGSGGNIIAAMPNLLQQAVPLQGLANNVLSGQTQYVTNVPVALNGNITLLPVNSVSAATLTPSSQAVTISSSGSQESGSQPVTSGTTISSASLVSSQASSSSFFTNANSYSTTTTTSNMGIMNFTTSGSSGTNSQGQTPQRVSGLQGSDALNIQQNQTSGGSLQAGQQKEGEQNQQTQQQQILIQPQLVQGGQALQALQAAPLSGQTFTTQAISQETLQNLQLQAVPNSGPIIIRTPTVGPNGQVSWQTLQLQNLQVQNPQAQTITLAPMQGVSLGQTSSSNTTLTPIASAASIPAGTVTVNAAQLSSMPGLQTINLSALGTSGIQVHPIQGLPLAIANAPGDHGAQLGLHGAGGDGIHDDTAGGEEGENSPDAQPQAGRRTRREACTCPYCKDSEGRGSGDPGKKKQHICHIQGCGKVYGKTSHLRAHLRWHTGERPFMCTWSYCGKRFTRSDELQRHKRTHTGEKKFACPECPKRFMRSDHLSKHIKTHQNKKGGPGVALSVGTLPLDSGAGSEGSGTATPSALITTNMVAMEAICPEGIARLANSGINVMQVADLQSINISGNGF
Signal transducer and activator of transcription 3 (Homo sapiens), sequence (P40763 whole entry, looked up): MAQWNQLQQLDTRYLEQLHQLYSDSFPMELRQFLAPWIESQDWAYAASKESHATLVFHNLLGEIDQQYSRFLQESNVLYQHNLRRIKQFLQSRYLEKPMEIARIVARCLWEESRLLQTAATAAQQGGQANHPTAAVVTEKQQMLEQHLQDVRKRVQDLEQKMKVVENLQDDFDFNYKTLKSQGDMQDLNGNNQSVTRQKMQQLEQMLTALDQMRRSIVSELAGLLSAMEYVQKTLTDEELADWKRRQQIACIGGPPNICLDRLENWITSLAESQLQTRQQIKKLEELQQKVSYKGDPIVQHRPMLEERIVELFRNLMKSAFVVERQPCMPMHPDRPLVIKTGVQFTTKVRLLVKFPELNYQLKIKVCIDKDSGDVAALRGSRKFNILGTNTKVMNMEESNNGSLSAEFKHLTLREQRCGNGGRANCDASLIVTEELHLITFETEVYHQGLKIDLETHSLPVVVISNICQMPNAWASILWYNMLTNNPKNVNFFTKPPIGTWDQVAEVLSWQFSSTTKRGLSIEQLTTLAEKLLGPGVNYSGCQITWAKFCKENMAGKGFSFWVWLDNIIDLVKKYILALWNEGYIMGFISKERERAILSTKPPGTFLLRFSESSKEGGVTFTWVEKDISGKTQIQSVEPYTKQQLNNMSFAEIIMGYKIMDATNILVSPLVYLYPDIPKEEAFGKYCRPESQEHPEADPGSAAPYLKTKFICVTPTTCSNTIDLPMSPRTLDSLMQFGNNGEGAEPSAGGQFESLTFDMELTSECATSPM
Paired box protein Pax-6 (Homo sapiens), sequence (P26367 whole entry, looked up): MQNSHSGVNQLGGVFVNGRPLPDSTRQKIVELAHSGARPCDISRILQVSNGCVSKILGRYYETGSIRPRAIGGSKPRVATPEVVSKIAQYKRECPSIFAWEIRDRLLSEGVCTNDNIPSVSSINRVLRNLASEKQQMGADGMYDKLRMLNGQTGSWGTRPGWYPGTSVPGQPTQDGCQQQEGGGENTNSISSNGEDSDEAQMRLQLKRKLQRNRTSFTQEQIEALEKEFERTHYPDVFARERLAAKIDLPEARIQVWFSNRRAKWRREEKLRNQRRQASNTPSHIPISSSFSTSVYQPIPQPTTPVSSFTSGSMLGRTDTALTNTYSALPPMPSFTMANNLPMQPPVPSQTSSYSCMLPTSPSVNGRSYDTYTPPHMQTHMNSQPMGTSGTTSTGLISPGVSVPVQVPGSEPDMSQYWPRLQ
Hepatocyte nuclear factor 6 (Homo sapiens), sequence (Q9UBC0 whole entry, looked up): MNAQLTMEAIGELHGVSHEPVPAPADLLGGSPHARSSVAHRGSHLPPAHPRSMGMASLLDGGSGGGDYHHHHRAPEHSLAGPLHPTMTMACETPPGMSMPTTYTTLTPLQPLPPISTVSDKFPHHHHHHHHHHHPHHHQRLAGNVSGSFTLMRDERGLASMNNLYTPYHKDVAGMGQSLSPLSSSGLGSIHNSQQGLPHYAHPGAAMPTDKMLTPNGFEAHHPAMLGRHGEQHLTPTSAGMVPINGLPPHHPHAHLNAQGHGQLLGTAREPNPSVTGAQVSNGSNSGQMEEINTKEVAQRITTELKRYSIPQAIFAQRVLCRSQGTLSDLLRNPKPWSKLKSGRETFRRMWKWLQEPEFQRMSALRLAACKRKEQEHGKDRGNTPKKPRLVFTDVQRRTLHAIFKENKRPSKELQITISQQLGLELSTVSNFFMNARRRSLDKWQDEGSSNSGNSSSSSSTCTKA
Hypoxia-inducible factor 1-alpha (Homo sapiens), sequence (Q16665 whole entry, looked up): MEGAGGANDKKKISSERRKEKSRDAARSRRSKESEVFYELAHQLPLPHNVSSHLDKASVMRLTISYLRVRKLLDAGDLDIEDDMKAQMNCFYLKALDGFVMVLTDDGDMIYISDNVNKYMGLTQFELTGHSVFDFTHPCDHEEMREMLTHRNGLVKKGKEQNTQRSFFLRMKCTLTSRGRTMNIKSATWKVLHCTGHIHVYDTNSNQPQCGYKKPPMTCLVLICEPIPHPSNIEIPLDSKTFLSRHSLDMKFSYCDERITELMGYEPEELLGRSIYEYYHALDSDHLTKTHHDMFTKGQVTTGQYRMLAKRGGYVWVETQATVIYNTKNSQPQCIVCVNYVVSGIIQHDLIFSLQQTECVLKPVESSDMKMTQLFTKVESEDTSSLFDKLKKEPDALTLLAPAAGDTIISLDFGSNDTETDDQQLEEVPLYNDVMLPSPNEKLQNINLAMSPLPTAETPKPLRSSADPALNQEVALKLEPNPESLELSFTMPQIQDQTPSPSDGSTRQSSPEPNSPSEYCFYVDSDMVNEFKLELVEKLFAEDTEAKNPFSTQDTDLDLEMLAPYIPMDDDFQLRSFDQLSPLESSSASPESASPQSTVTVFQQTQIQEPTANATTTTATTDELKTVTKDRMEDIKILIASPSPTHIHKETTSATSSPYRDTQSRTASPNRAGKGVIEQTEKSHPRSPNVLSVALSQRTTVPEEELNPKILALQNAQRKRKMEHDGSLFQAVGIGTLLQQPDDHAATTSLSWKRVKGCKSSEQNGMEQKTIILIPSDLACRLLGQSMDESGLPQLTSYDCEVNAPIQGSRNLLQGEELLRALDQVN

Regarding `COCCOCCC[Si](C)(O[Si](C)(C)C)O[Si](C)(C)C`, the result in experiment [1], in experiment [4], in [5], in [6], in experiment [7] and in experiment [8] was inactive. Besides, the outcome in experiment [10], in [11], in experiment [13], in experiment [14] and in [18] was inactive. In addition, the AC50 in experiment [2] is 51 µM (active); in [3], 8.99 µM (active); in experiment [9] it was 20.3 µM (active); in experiment [12], 752 nM (active); in experiment [15], 8.52 µM (active); in experiment [16], 9.13 µM (active). In addition, the AC50 in [17] was 6.62 µM (active).
With `CC(=O)c1ccccc1N`, the compound was called inactive in [1], in experiment [2], in [3], in experiment [4], in [5] and in experiment [6]. For the same compound, the compound was called inactive in experiment [7], in experiment [8], in [9], in experiment [10], in experiment [19] and in experiment [12]. The compound was called inactive in experiment [13], in experiment [14], in experiment [15], in [16], in experiment [17] and in experiment [18]. The result in experiment [20] was inactive.
For the compound `O=C(Cl)C(F)(F)C(F)(F)C(F)(F)C(F)(F)C(F)(F)C(F)(F)C(F)(F)F`, the compound was called inactive in experiment [1], in experiment [2], in experiment [3], in [4], in experiment [5] and in experiment [6]. Besides, the outcome in experiment [7], in experiment [8], in experiment [9], in experiment [10], in experiment [19] and in experiment [11] was inactive. Also, the compound was called inactive in experiment [12], in experiment [14], in experiment [15], in [16], in [17] and in experiment [20]. Besides, the AC50 in [13] was 69.5 µM (active).
With `Cc1ccc(O)cn1`, the compound was called inactive in experiment [1], in experiment [2], in experiment [3], in [4], in experiment [5] and in experiment [6]. Further, the compound was called inactive in [7], in experiment [8], in experiment [9], in experiment [10], in experiment [11] and in experiment [12]. For the same compound, the compound was classed as inactive in experiment [13], in experiment [14], in [15], in experiment [16], in experiment [17] and in [18]. Further, the compound was called inactive in experiment [20].

As a reminder, the AC50 is the concentration giving half of the maximal activity seen.
